Compound activity deposited in PubChem by National Center for Advancing Translational Sciences (NCATS).
This is a sample that favours compounds with a hit; in the whole collection about 1.2% have one here.
EPAC2 antagonist: EPAC2 (human) antagonism; EPAC2 GEF exchange of Rap1B-BODIPY-GDP, fluorescence; Potency, µM (highest dose often 114 µM), without a hit: at the top dose activity, negative = inhibition, actives largely listed as inhibitors; 0.18% of 360,000 active; also: % is scaled to controls: 0 for no effect and ±100 for the full control effect; nearly all actives have a fitted effect of over 45% in size
EPAC2 agonist: agonists of human EPAC2 (RAPGEF4) | Q8WZA2 | AID 720711 | EPAC2 activation, biochemical qHTS; response scale: 100% = 6.5 mM cAMP response | 0.079% of 360,000 active | Potency, µM (highest dose often 154 µM), without a hit: at the highest dose activation, most hits filed as activators; also: nearly all actives have a fitted effect of over 50% in size
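Compounds were titrated in qHTS against a Rap1B-BODIPY-GDP (250 nM) complex with EPAC2 (100 nM) and GDP (50 uM). BODIPY-GDP release tracked at 480/540 nm over 30 min at room temperature, normalized to 6.5 mM cAMP.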
USP1-UAF1 inh: inhibitors of human USP1/UAF1 deubiquitinase | O94782 | recombinant USP1/UAF1, Ub-Rhodamine cleavage fluorescence | Potency, µM (doses to about 57.1 µM), inactives show top-dose activity change, negative = inhibition, most hits filed as inhibitors | 0.23% of 390,000 active | AID 743255; also: % is scaled to controls: 0 for no effect and ±100 for the full control effect; nearly all actives have a fitted effect of over 60% in size
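In this screen, compounds sit with the deubiquitinase complex (1nM) for 15 min at room temperature before Ub-Rho is added at 150nM final. Fluorescence rise is then followed for 6 reads every 60 seconds.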
EPAC1 antagonist: EPAC1 (human) antagonism | EPAC1 GEF assay, Rap1b-BODIPY-GDP exchange fluorescence | Potency, µM (doses to about 115 µM), inactives show at the highest dose activity change, negative = inhibition, hits mostly inhibitors | AID 720709 | 0.14% of 360,000 active;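 also: plate controls were vehicle for no effect and positive control for full effect; nearly all actives have a fitted effect of over 50% in size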
Target sequence (O95398 whole entry, looked up): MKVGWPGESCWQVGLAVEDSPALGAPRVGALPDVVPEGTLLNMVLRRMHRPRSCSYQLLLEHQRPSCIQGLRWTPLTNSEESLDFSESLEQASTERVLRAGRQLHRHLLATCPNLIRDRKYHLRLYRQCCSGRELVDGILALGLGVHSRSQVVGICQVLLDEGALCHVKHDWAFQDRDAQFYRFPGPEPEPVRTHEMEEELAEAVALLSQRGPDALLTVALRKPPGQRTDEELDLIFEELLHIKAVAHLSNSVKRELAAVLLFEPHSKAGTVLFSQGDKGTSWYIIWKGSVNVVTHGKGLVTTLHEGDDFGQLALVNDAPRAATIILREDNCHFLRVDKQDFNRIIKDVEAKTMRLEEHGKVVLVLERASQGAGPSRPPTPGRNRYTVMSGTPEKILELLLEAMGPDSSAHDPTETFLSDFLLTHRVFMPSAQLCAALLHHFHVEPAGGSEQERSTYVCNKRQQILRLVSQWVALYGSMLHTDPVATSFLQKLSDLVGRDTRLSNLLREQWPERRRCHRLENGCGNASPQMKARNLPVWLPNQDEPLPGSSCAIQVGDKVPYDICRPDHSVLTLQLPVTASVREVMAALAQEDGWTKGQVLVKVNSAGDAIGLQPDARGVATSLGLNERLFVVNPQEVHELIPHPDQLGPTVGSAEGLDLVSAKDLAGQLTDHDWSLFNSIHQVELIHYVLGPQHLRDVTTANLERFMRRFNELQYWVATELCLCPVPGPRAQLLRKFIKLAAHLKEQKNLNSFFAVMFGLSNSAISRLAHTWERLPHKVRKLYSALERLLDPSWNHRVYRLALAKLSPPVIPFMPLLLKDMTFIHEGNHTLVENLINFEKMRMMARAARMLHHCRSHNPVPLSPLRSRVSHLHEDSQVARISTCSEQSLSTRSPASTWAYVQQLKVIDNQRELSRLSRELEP
VDR inh: vitamin D3 receptor (human) inhibition. P11473. VDR-SRC2-3 peptide fluorescence polarization, 2 h. Potency, µM, inactives show max response, negative = inhibition, usual class: inhibitors. 0.93% of 400,000 active; also: % is scaled to controls: 0 for no effect and ±100 for the full control effect
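VDR–SRC2-3 interaction, FP format. Cmpds 23 nl via pintool, brief spin, 2 h ambient incubation.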
EPAC1 agonist: activates human EPAC1 exchange factor | O95398 | EPAC1 agonist qHTS, biochemical assay; response scale: 100% = response to 6.5 mM cAMP | Potency, µM (top dose mostly 154 µM), for inactives: at the highest dose activation, actives largely listed as activators | 0.073% of 360,000 active | AID 720707; also: nearly all actives have a fitted effect of over 60% in size
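Read-out is the fluorescence drop as BODIPY-GDP leaves Rap1B (480 nm excitation, 540 nm emission), recorded every 5 minutes over 30 minutes. Reactions held 100 nM EPAC1, 250 nM Rap1B–BODIPY-GDP and 50 uM GDP, with 6.5 mM cAMP setting full activation.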
VDR inh confirm: inhibits human vitamin D receptor, primary hit validation; AID 602199; shares compounds with VDR inh; 89% of 840 active; Potency, µM, most hits filed as inhibitors; VDR-coactivator inhibition assay, qHTS confirmation
VDR FP fluor: blocks human VDR-coactivator binding in fluorescein assay; VDR-coactivator binding, fluorescein fluorescence polarization; 48% of 840 active; shares compounds with VDR inh; AID 602200; Potency, µM (titrated, usually from 57.1 µM), for inactives: at the top dose activity change, negative = inhibition, usual class: inhibitors
VDR bla: inhibits human VDR in beta-lactamase reporter cells; Potency, µM (doses to about 46.1 µM), for inactives: at the highest dose activity change, negative = inhibition, usual class: inhibitors; 23% of 840 active; VDR beta-lactamase reporter cells, FRET ratio; cells co-treated with VDR agonist LG190178; AID 602202; shares compounds with VDR inh; also: % is scaled to controls: 0 for no effect and ±100 for the full control effect
VDR cytotox: cytotoxic in counter-screen for VDR inhibitors. shares compounds with VDR inh. cytotoxicity counter-screen, cell viability, qHTS. Potency, µM (top dose mostly 48.3 µM), inactives show at the highest dose activity change, negative = cytotoxicity, hits mostly cytotoxic. 18% of 840 active;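 also: plate controls were DMSO for no effect and high-concentration cycloheximide for full effect; nearly all actives have a fitted effect of over 75% in size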
The depositor's hits bear a star; ? = inconclusive; nt = not tested or not shown. Calls follow the shape of the dose curve; as a rule, active = well fitted curve in the direction sought with a large enough effect; inconclusive = small, poorly fitted or top-dose-only effect, or another doubt; inactive = no such curve, though single readings can be large; an effect the other way counts as inactive or inconclusive. Potency is read from the fitted curve at half-maximal effect.

SMILES	EPAC2 antagonist	EPAC2 agonist	USP1-UAF1 inh	EPAC1 antagonist	VDR inh	EPAC1 agonist	VDR inh confirm	VDR FP fluor	VDR bla	VDR cytotox
CN(CCOc1ccc(C=C2C(=O)NC(=O)NC2=O)cc1)c1ccccn1	?	8%	-14%	-9%	?	10%	nt	nt	nt	nt
CN1C(=O)N(C)C(=O)C2(Sc3ccccc3C2=O)C1=O	-7%	5%	-7%	-13%	35µM*	3%	3.4*	3.5µM*	31%	-7%
CC(=O)n1cc(C=C2C(=O)NC(=O)NC2=O)c2ccccc21	1%	12%	-5%	-26%	?	6%	nt	nt	nt	nt
CCOc1ccc(/C=C2/C(=O)NC(=O)N(CCc3ccc(F)cc3)C2=O)cc1	-13%	2%	-18%	-5%	79µM*	-2%	?	18µM*	17%	?
CCCCn1c(NC(=O)c2ccc(Br)o2)c(C(=O)OCC)c2nc3ccccc3nc21	?	13%	25µM*	?	?	-5%	2.5*	1.4µM*	?	?
Cc1ccc(N2C(=O)NC(=O)/C(=C\c3cnc(-c4ccccc4)nc3)C2=O)cc1	3%	20%	-13%	-5%	22µM*	6%	27*	?	11%	9%
CC(Cc1ccc(OCC(=O)O)cc1)NCC(O)c1cccc(Cl)c1 (stereo not given)	nt	nt	nt	nt	8%	nt	nt	nt	nt	nt
O=c1oc2ccccc2c(O)c1[C@H]1c2ccc(O)cc2Oc2c1c(=O)oc1ccccc21	-13%	-6%	-18%	-29%	79µM*	-14%	30*	?	21µM*	-31%
O=C1NC(=O)N(c2ccc(F)cc2)C(=O)/C1=C/c1ccsc1	-8%	11%	-15%	2%	?	17%	nt	nt	nt	nt
CC(C)Nc1ccc(Nc2ccccc2)cc1	4%	15%	-23%	2%	40µM*	-1%	?	7.1µM*	?	?
CC(C)(O)C1C2OC(=O)C1[C@]1(O)CC3O[C@@]34C(=O)OC2[C@@]14C (stereo not given in full)	nt	nt	nt	nt	5%	nt	nt	nt	nt	nt
CCCCC/C=C\C/C=C\C/C=C\CCCCC(=O)NCCc1ccc(O)c(O)c1	nt	nt	nt	nt	6%	nt	nt	nt	nt	nt
NS(=O)(=O)c1ccc(-c2ccc(C=C3C(=O)NC(=O)NC3=O)o2)cc1	18%	8%	10%	?	45µM*	-4%	?	?	6%	-9%
O=C1NC(=O)C(=Cc2ccc(-c3cc(Cl)ccc3[N+](=O)[O-])o2)C(=O)N1	-7%	0%	-8%	?	79µM*	11%	3.4*	25%	?	?
COc1cc(CC(=O)OCC2=C[C@H]3[C@@H]4C(C)(C)[C@]4(OC(C)=O)[C@H](OC(=O)Cc4ccccc4)[C@@H](C)[C@]3(O)[C@@H]3C=C(C)C(=O)[C@@]3(O)C2)ccc1O	nt	nt	nt	nt	-10%	nt	nt	nt	nt	nt
